12 compounds from the supplement of paper PMC12494721 can be followed below.

Structures are written as SMILES. Structures can show the parent of a compound that is named as a salt.

What all share (settings): incubation time: 27 h, anaerobic, 37 °C
Assay [1] concerns Clostridium sporogenes DSM 1664. Description: growth (OD595) fold change vs plate DMSO controls (fold change (ratio)); higher = more growth. An outline of the steps:
(§1)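 Growth is expressed as the fold change relative to the median of the DMSO control wells on each plate. Cultures in mGAM were grown anaerobically in 96-well plates for 27 h at 37 °C, shaken, and read at 595 nm. Readings were blank-subtracted, corrected for compound background with 20 µM compound solutions in water, and converted to OD with a calibration factor of 5. Fold changes above 1.5 were set to NA, and each value is the mean of 2 biological replicates.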

The test system of assay [2] is Escherichia coli IAI1. The assay is described as above. An outline of the steps:
as §1

Assay [3] deals with Klebsiella aerogenes DSM 30053. Described as above. In short, it runs like this:
as §1

The test system of assay [4] is Ruminococcus gnavus DSM 108212. The description is as above. An outline of the steps: as §1
For assay [5], the system named is Klebsiella aerogenes DSM 30053. Nature of the assay: fold change of Histamine concentration vs plate DMSO controls (fold change (ratio)); higher = more amine produced, active = hit call of the paper (significant change in both replicates, either direction). In short, it runs like this: (§2)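 Each value is the fold change relative to DMSO-only wells on the same plate. Four gut bacterial strains were grown anaerobically in mGAM at 37 °C for 27 h in 80 µL wells, starting at OD 0.1 before a 1:1 dilution, with compounds at 20 µM final (sweeteners 50 µM). Whole cultures were extracted with cold acetonitrile/methanol containing 0.1% formic acid, centrifuged, and amines were quantified by LC–triple-quadrupole MS (dynamic MRM) against external calibration curves with within-batch drift correction. Values are means of 2 biological replicates.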

Assay [6] concerns Clostridium sporogenes DSM 1664. Nature of the assay: fold change of Tryptamine concentration vs plate DMSO controls (fold change (ratio)); higher = more amine produced, active = hit call of the paper (significant change in both replicates, either direction). In short, it runs like this:
as §2

The subject of assay [7] is Ruminococcus gnavus DSM 108212. The description is as above. In short, it runs like this:
as §2

Assay [8] relates to Escherichia coli IAI1. Nature of the assay: fold change of Putrescine concentration vs plate DMSO controls (fold change (ratio)); higher = more amine produced, active = hit call of the paper (significant change in both replicates, either direction). An outline of the steps:
as §2

In assay [9] the test system is Klebsiella aerogenes DSM 30053. The description is as above. An outline of the steps: as §2
Assay [10] has as its system Escherichia coli IAI1. Nature of the assay: fold change of Cadaverine concentration vs plate DMSO controls (fold change (ratio)); higher = more amine produced, active = hit call of the paper (significant change in both replicates, either direction). An outline of the steps:
as §2

Assay [11] concerns Klebsiella aerogenes DSM 30053. The assay is described as above. An outline of the steps:
as §2

The subject of assay [12] is Ruminococcus gnavus DSM 108212. Description: fold change of 2-Phenylethylamine concentration vs plate DMSO controls (fold change (ratio)); higher = more amine produced, active = hit call of the paper (significant change in both replicates, either direction). An outline of the steps:
as §2

Take `CN(C)CCc1c[nH]c2ccc(Cn3cncn3)cc12` [Rizatriptan benzoate] (20 µM): the growth in assay [1] was determined as 0.987; in [2] it was 0.971; in assay [3] it was 1.02; in assay [4] it was 0.996. Moreover, the “fold change of Histamine concentration” value in [5] was 0.934 (inactive). The “fold change of Tryptamine concentration” value in assay [6] was 1 (inactive); in assay [7], 1.01 (inactive). For the same compound, the “fold change of Putrescine concentration” value is 0.97 (inactive) in assay [8] and 1.01 (inactive) in assay [9]. The “fold change of Cadaverine concentration” value in assay [10] is 1.02 (inactive); in assay [11], 1.01 (inactive). Moreover, the “fold change of 2-Phenylethylamine concentration” value in [12] is 0.989 (inactive).
`COc1ccccc1OCCNCC(O)COc1cccc2[nH]c3ccccc3c12` (centres undefined) [Carvedilol] (20 µM): the growth was 0.934 in assay [1], 0.974 in assay [2], 0.98 in [3] and 1.01 in assay [4]. Moreover, the “fold change of Histamine concentration” value in assay [5] is 0.972 (inactive). The “fold change of Tryptamine concentration” value in assay [6] was 1.03 (inactive); in assay [7], 0.977 (inactive). For the same compound, the “fold change of Putrescine concentration” value in [8] was 0.987 (inactive); in [9], 0.98 (inactive). Further, the results for the “fold change of Cadaverine concentration” value in assay [10] and in assay [11] were 1.02 (inactive) and 0.989 (inactive), respectively. In addition, the “fold change of 2-Phenylethylamine concentration” value in assay [12] is 0.998 (inactive).
As to `CN(N=O)C(=O)N[C@H]1C(O)O[C@H](CO)[C@@H](O)[C@@H]1O` (mixture of isomers) [Streptozotocin] (20 µM), the growth in assay [1] was 1.04; in [2] it was 1.19; in [3] it was 1; in [4], 0.279. In addition, the “fold change of Histamine concentration” value in assay [5] was 0.835 (inactive). For the same compound, the “fold change of Tryptamine concentration” value in [6] is 0.798 (inactive); in [7] it was 0.312 (active). In addition, the “fold change of Putrescine concentration” value in assay [8] was 1.04 (inactive); in assay [9], 0.962 (inactive). Besides, the “fold change of Cadaverine concentration” value in assay [10] was 1.31 (active); in [11], 0.993 (inactive). The “fold change of 2-Phenylethylamine concentration” value in [12] is 0.376 (inactive).
In the case of `C=CC(N)CCC(=O)O` (centres undefined) [Vigabatrin hydrochloride] (20 µM), the growth in [1] came out at 1.11; in assay [2] it was 1.06; in assay [3], 1.17; in [4], 0.977. In [5], the “fold change of Histamine concentration” value was 0.856 (inactive). Moreover, the “fold change of Tryptamine concentration” value was 0.993 (inactive) in assay [6] and 1.02 (inactive) in assay [7]. For the same compound, the “fold change of Putrescine concentration” value in [8] is 1.02 (inactive); in [9], 1.01 (inactive). The “fold change of Cadaverine concentration” value is 0.978 (inactive) in assay [10] and 1.03 (inactive) in [11]. Besides, the “fold change of 2-Phenylethylamine concentration” value in assay [12] was 1 (inactive).
For `Cc1ccc2c(c1)c1c3n2CCNC3CCC1` (centres undefined) [Pirlindole mesylate] (20 µM), the growth in assay [1] was 0.975; in assay [2] it was 1.06; in assay [3], 0.98; in assay [4], 1. Moreover, in assay [5], the “fold change of Histamine concentration” value was 0.963 (inactive). For the same compound, the “fold change of Tryptamine concentration” value was 0.987 (inactive) in assay [6] and 1.05 (inactive) in assay [7]. Besides, the “fold change of Putrescine concentration” value was 1.06 (inactive) in assay [8] and 1 (inactive) in assay [9]. Further, the “fold change of Cadaverine concentration” value was 1.01 (inactive) in assay [10] and 1 (inactive) in [11]. For the same compound, the “fold change of 2-Phenylethylamine concentration” value in [12] was 1.08 (inactive).
With `Cc1cc(C2CCCCC2)n(O)c(=O)c1` [Ciclopirox ethanolamine] (20 µM), the growth in assay [1] came out at 0.962; in [2], 1.05; in [3] it was 1.06; in [4], 1.13. In assay [5], the “fold change of Histamine concentration” value was 0.978 (inactive). Also, the “fold change of Tryptamine concentration” value is 1.04 (inactive) in assay [6] and 1.02 (inactive) in assay [7]. Besides, the entries for the “fold change of Putrescine concentration” value in assay [8] and in assay [9] were 1.06 (inactive) and 0.994 (inactive), respectively. Also, the “fold change of Cadaverine concentration” value in assay [10] and in [11] was 1 (inactive) throughout. Further, the “fold change of 2-Phenylethylamine concentration” value in assay [12] is 0.976 (inactive).
Consider `CCCC(CCC)C(=O)O` [Valproic acid] (20 µM), for which the growth is 1.23 in assay [1], 1.01 in [2], 0.99 in [3] and 0.931 in [4]. Also, the “fold change of Histamine concentration” value in assay [5] was 0.977 (inactive). The “fold change of Tryptamine concentration” value in assay [6] is 1.07 (inactive); in assay [7], 1.11 (inactive). In addition, the results for the “fold change of Putrescine concentration” value in assay [8] and in assay [9] were 0.943 (inactive) and 0.971 (inactive), respectively. Moreover, the “fold change of Cadaverine concentration” value in [10] and in assay [11] was 0.999 (inactive) in each case. In addition, the “fold change of 2-Phenylethylamine concentration” value in assay [12] is 1.1 (inactive).
For the compound `CCOC(=O)Nc1ccc(NCc2ccc(F)cc2)nc1N` [Flupirtine] (20 µM), the growth in assay [1] was 1.18; in [2], 0.973; in assay [3] it was 1.04; in assay [4], 0.999. In addition, in assay [5], the “fold change of Histamine concentration” value is 0.95 (inactive). The “fold change of Tryptamine concentration” value in assay [6] is 0.95 (inactive); in assay [7] it was 1.01 (inactive). In addition, the “fold change of Putrescine concentration” value in [8] was 1.03 (inactive); in assay [9], 0.993 (inactive). The “fold change of Cadaverine concentration” value in [10] is 1.01 (inactive); in [11] it was 0.999 (inactive). Besides, the “fold change of 2-Phenylethylamine concentration” value in assay [12] was 1.03 (inactive).
Take `CCS(=O)(=O)CCn1c([N+](=O)[O-])cnc1C` [Tinidazole] (20 µM): the growth was determined as 0 in assay [1], 0.988 in [2], 0.99 in [3] and 0.176 in [4]. Also, in assay [5], the “fold change of Histamine concentration” value was 0.852 (inactive). In addition, the “fold change of Tryptamine concentration” value in assay [6] was 0.0351 (active); in assay [7], 0.0414 (active). For the same compound, the “fold change of Putrescine concentration” value in assay [8] was 1.01 (inactive); in [9], 0.977 (inactive). Moreover, the results for the “fold change of Cadaverine concentration” value in [10] and in assay [11] were 1.04 (inactive) and 0.993 (inactive), respectively. The “fold change of 2-Phenylethylamine concentration” value in [12] is 0.0315 (active).
For the compound `C[C@H]1[C@H](OC(=O)CCC(=O)O)O[C@@H]2O[C@@]3(C)CC[C@H]4[C@H](C)CC[C@@H]1[C@@]24OO3` [Artesunate] (20 µM), the growth is 1.08 in [1], 1.01 in assay [2], 1.03 in [3] and 0.931 in assay [4]. In assay [5], the “fold change of Histamine concentration” value was 1.04 (inactive). Also, the entries for the “fold change of Tryptamine concentration” value in [6] and in assay [7] were 1.05 (inactive) and 0.879 (inactive), respectively. Besides, the results for the “fold change of Putrescine concentration” value in [8] and in [9] were 0.992 (inactive) and 1.01 (inactive), respectively. Moreover, the results for the “fold change of Cadaverine concentration” value in assay [10] and in [11] were 0.99 (inactive) and 0.982 (inactive), respectively. In addition, in assay [12], the “fold change of 2-Phenylethylamine concentration” value is 0.834 (inactive).
For the compound `NS(=O)(=O)c1cc2c(cc1Cl)N=CNS2(=O)=O` [Chlorothiazide] (20 µM), the growth in [1] came out at 1.05; in [2] it was 1.06; in [3], 1.03; in assay [4], 0.966. In assay [5], the “fold change of Histamine concentration” value was 1.05 (inactive). Besides, the “fold change of Tryptamine concentration” value in assay [6] was 0.97 (inactive); in assay [7], 0.998 (inactive). The “fold change of Putrescine concentration” value was 1.05 (inactive) in assay [8] and 1.03 (inactive) in assay [9]. For the same compound, the “fold change of Cadaverine concentration” value in [10] is 0.97 (inactive); in [11], 1.01 (inactive). Besides, in assay [12], the “fold change of 2-Phenylethylamine concentration” value is 1.01 (inactive).
As to `COc1cc2nc(N3CCN(C(=O)C4CCCO4)CC3)nc(N)c2cc1OC` (centres undefined) [Terazosin hydrochloride] (20 µM), the growth in assay [1] is 1.07; in assay [2], 1.02; in assay [3], 1; in assay [4], 0.977. In addition, the “fold change of Histamine concentration” value in assay [5] is 1.08 (inactive). Further, the entries for the “fold change of Tryptamine concentration” value in assay [6] and in assay [7] were 1.03 (inactive) and 0.952 (inactive), respectively. Also, the “fold change of Putrescine concentration” value is 0.936 (inactive) in [8] and 1.03 (inactive) in assay [9]. For the same compound, the results for the “fold change of Cadaverine concentration” value in assay [10] and in assay [11] were 1 (inactive) and 1.01 (inactive), respectively. Further, the “fold change of 2-Phenylethylamine concentration” value in [12] was 0.948 (inactive).
